Assay results from PubChem BioAssay AID2158 (National Center for Advancing Translational Sciences (NCATS), 2009).
Several values for one entry are separate records, joined by “and”; a condition that tells them apart may be missing. Identical values can stand only once. Records with an inconclusive call do not appear. Activity calls are given as the source filed them. The call rests on the fitted dose curve; in most records, active means well fitted inhibition curve with a large enough effect; inconclusive means small, poorly fitted or top-dose-only effect; inactive means no such curve, though single readings can be large or run the other way.

Molecular target: Cruzipain (Trypanosoma cruzi) (UniProt P25779)
Sequence (P25779 123-467 limits assumed): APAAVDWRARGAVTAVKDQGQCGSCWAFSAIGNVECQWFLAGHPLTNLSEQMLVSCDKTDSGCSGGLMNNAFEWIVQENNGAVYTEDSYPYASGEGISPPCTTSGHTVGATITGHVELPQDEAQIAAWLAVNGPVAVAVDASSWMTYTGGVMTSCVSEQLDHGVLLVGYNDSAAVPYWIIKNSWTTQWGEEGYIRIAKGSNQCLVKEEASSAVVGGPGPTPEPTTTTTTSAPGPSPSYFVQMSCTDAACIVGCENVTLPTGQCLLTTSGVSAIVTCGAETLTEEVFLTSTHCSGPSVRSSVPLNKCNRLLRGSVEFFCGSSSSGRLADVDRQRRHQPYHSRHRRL
Test: Confirmation qHTS Assay for Inhibitors of Cruzain; further: nearly all actives have a fitted effect of over 40% in size;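 on Activity change, negative = inhibition: plate controls were uninhibited enzyme control for no effect and buffer wells lacking enzyme for full effect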
Details: purified cruzain, Z-FR-AMC fluorescence, 0.01% Triton
In short: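 Purified cruzain, 1.5 nM, pre-incubated 15 min at room temperature with compound in 100 mM sodium acetate pH 5.5, 5 mM DTT, 0.01% Triton X-100. Then 2 uM Z-FR-AMC added; AMC fluorescence (ex 360/em 450 nm) increase over 60 s gave reaction progress.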
Potency means the concentration at half of the fitted maximal effect.

Activity change, negative = inhibition, inactive:
CC1CCCN(c2ccc(C(=O)OCC(=O)N3c4ccccc4Sc4ccccc43)cc2[N+](=O)[O-])C1 (stereo not drawn) -7.68%, COc1ccccc1N1CCN(C(=O)CN(c2ccccc2OC)S(=O)(=O)c2ccccc2)CC1 -10.1%, CCc1ccc2[nH]c(=O)c(CN(Cc3cccnc3)Cc3nnnn3Cc3ccccc3)cc2c1 -20.9%, NC(N)=NCCC[C@H](NC(=O)CNC(=O)c1ccccc1)C(=O)Nc1cc(C(F)(F)F)ccc1Cl -8.36%, NNC(=O)Cn1c(SCc2ccccc2)nc2ccccc21 3.64%, C[C@H](CCC(=O)O)[C@H]1CC[C@@H]2[C@@H]3[C@@H](O)C[C@H]4C[C@@H](O)CC[C@@]4(C)[C@H]3CC[C@@]21C 2.73%, COc1ccccc1-c1nn2c(-c3cc(-c4ccccc4)n[nH]3)nnc2s1 -18.8%, CC(C)(C)OC(=O)NCc1nnc(-c2cc3ccccc3[nH]2)o1 0.21%, O=C(CNC(=O)c1ccccc1)N[C@@H](C(=O)Nc1cc(C(F)(F)F)ccc1Cl)c1ccccc1 -6.12% and -5.77%, CCc1ccc(C(=O)COC(=O)CNC(=O)COc2ccccc2)cc1 35.9%, Cc1ccc2[nH]c(=O)c(CN(CCO)Cc3nnnn3Cc3ccccc3)cc2c1 -1.03%, O=C(Nc1cc(C(F)(F)F)ccc1Cl)C(O)Cc1ccccc1 (stereo not drawn) -18.4%

Potency, active:
Cc1ccc(S(=O)(=O)N[C@@H](Cc2ccccc2)C(=O)CCl)cc1 14.1 µM and 28.2 µM, CC(C)Nc1nc(C#N)nc(Nc2ccccc2)n1 0.891 µM, CCN(c1ccccc1)c1nc(C#N)nc(N(CC)c2ccccc2)n1 5.01 µM, COc1cccc2c1[C@@H]1CN(CCCCn3c(=O)[nH]c4c(sc5ncc(-c6ccccc6)nc54)c3=O)C[C@@H]1CO2 15.8 µM, O=C(CNC(=O)C1CCCCC1)OCC(=O)c1ccc([N+](=O)[O-])cc1 2.82 µM, NC(=O)C(OC(=O)CNC(=O)C1CCCCC1)c1ccccc1 (stereo not drawn) 2.51 µM, O=C(CNC(=O)C1CCCCC1)OCC(=O)c1ccc2c(c1)CCC2 6.31 µM, COc1cc(NC(=O)C(OC(=O)CNC(=O)c2ccccc2)c2ccccc2)c(OC)cc1Cl (stereo not drawn) 11.2 µM, COc1ccc(C(=O)C(C)OC(=O)CNC(=O)C2CCCCC2)cc1 (stereo not drawn) 1.41 µM, O=C(CSc1nnc(-c2ccco2)c(-c2ccco2)n1)Nc1ccccc1 12.6 µM, Cc1ccc(C(=O)NCC(=O)OC(C(=O)Nc2cc(C(F)(F)F)ccc2Cl)c2ccccc2)cc1 (stereo not drawn) 7.94 µM
